Source: PubChem BioAssay
MITF primary: blocks human microphthalmia-associated transcription factor | AlphaScreen MITF homodimerization, bead proximity signal | O75030 | inhibition, % at 2.6 µM | AID 1259374 | hit rate 0.91% among 650,000; in the data active means inhibition above about 50%;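 further: 0% = vehicle wells with protein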
FBW7 activator: activators of human E3 ligase FBW7; Q969H0; AlphaScreen FBW7–phospho-cyclin E peptide binding, activator screen; normalized activity (activation), % at 26.1 µM; hit rate 0.13% among 650,000; in the data active means normalized activity above about 1.9%;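 further: purified mutant Fbw7 with reduced substrate affinity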
GPR151 activ: human GPR151 activation. hit rate 1% among 650,000. activation, % at 11.2 µM. Q8TDV0. PathHunter beta-arrestin GPR151 cells, luminescence; in the data active means activation above about 4.9%;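 further: 0% = median of compound wells and 100% = cells with positive control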
TEAD-YAP block: TEAD-YAP interaction inhibition | inhibition, % at 9.12 µM | HEK-TIYL cells, TEAD-Gal4/YAP UAS-luciferase luminescence | hit rate 1.4% among 640,000 | AID 1259422; in the data active means inhibition above about 32%;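 further: 0% = median of test compound wells and 100% = reference inhibitor wells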
GPR151 confirm: human GPR151 activation, confirmation screen | activation, % at 11.2 µM | GPR151 PathHunter beta-arrestin cells, luminescence, 90 min; % of EA-reagent control over plate median | shares compounds with GPR151 activ | 6,700 tested, under 10 active;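 active means mean percent activation across replicates above the confirmation screen cutoff of 4.91%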
GPR119 ag: GPR119 activation, counter-screen for GPR151 activators. shares compounds with GPR151 activ. GPR119 PathHunter beta-arrestin cells, luminescence, 90 min; 0 = compound-well median, 100 = enzyme-acceptor control. activation, % at 11.2 µM. hit rate 0.3% among 6,700. AID 1508611;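 active means mean percent activation in the counterscreen above 29.09%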;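 further: counterscreen on off-target GPR119 to flag nonselective hits from the GPR151 activator screen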
Target sequence (Q8TDV5 whole entry, looked up): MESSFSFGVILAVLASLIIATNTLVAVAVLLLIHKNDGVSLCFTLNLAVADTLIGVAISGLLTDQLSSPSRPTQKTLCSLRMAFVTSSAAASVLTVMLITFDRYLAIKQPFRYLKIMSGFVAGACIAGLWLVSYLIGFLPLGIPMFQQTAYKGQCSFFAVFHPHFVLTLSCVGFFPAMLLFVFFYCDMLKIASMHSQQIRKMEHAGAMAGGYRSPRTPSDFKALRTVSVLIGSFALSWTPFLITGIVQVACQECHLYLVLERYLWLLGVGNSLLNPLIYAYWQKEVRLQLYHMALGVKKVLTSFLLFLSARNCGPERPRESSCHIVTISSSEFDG
* marks the source's active call; other numbers are inactive results; / = no result shown. A selection: hits, their analogues and other compounds. The true share with any hit is near 3.5%.

SMILES	MITF primary	FBW7 activator	GPR151 activ	TEAD-YAP block	GPR151 confirm	GPR119 ag
CCCNC(=O)c1cnc(-c2ccc(N3CCOCC3)nc2)s1	1.1	0.1	0.0	-0.4	/	/
O=S(=O)(NC1CCN(Cc2ccccc2)CC1)c1ccc(F)c(F)c1	13.7	0.7	7.1*	7.7	0.9	-2.7
CCCc1cc(=O)[nH]c(SCC(=O)N2CCN(c3ccccc3OC)CC2)n1	2.7	0.3	6.7*	7.2	-0.7	-9.0
O=C(CN1CCOCC1)Nc1ccc(Br)cn1	-2.1	-0.1	-0.8	10.5	/	/
COc1cn(CC(=O)Nc2cc(C)cc(C)c2)c(CSc2nccc(C)n2)cc1=O	-1.2	0.0	14.7*	1.2	-0.6	-3.6
O=C(c1cc(-c2ccc(Cl)cc2)nc2ccccc12)N1CCOCC1	-2.8	0.0	0.5	3.5	/	/
CCN1CCc2c(sc(NC(=O)c3ccc(S(=O)(=O)N4CCCC(C)C4)cc3)c2C(=O)OC)C1 (stereo not drawn)	7.9	0.0	5.3*	2.1	2.3	15.1
Nc1cc(=O)[nH]c(SCC(=O)N2CCN(C(c3ccccc3)c3ccccc3)CC2)n1	-5.0	-0.2	9.4*	4.3	-0.8	-9.2
Cn1nnnc1SCc1nnc(-c2cccs2)o1	2.3	0.1	7.6*	-20.6	0.7	14.1
O=C(Cc1ccc(F)cc1)Nc1ccc(Nc2cc(-n3ccnc3)ncn2)cc1	9.7	0.2	-2.0	13.1	/	/
NS(=O)(=O)c1ccc(CCNC(=O)CSc2nc3ccsc3c(=O)n2CC2CCC(C(=O)O)CC2)cc1 (stereo not drawn)	3.3	0.0	2.8	4.6	/	/
O=C(O)CCCCCN1C(=O)C(O)=C(C(=O)/C=C/c2ccccc2)C1c1ccccc1Cl (stereo not drawn)	-9.1	-0.1	5.0*	5.6	0.6	11.3
C[N+](C)(CCCC(=O)c1ccc(C(=O)CCC[N+](C)(C)Cc2ccccc2Cl)cc1)Cc1ccccc1Cl	-13.2	0.1	5.8*	3.1	1.2	17.3
Cc1ccc(C(=O)C2C(c3ccccc3F)NC(=O)NC2(O)C(F)(F)F)cc1 (stereo not drawn)	-6.3	0.2	6.9*	-2.0	1.3	5.9
COc1ccc(NCCC(=O)c2ccc([N+](=O)[O-])cc2)c(OC)c1	2.8	0.2	5.2*	8.8	-0.7	-10.4
CC(NC(=O)CSc1nc2ccc(N)cc2s1)c1ccccc1 (stereo not drawn)	-4.0	-0.2	6.3*	3.3	-0.1	-2.1
CCOc1ccc(CC(=O)Nc2c(C(=O)c3ccccc3)oc3ccccc23)cc1OCC	2.9	0.0	0.3	8.9	/	/
COC(=O)C1=CN(C2CC2)C=C(C(=O)OC)C1c1cccc(O)c1	-16.6	-0.2	1.7	9.9	/	/
CN(C)CCNc1nc2c(c(=O)[nH]c(=O)n2C)n1Cc1ccc([N+](=O)[O-])cc1	9.1	0.2	5.1*	4.7	0.7	6.0
CC(=O)OC[C@H]1O[C@@H](n2ccc(=O)[nH]c2=S)C(OC(C)=O)C1OC(C)=O (stereo partly drawn)	-6.5	-0.1	5.9*	-1.3	-0.1	-9.5
COc1ccc(/C=N\NC(=O)CNc2ccccc2C)cc1Br	1.0	-0.1	0.4	-3.6	/	/
O=C(Nc1ccc(Cc2ccncc2)cc1)c1ccc([N+](=O)[O-])cc1	-7.3	-0.1	0.4	7.0	/	/
O=C(NC1CC2CCCC(C1)N2CC(=O)N1CCCc2ccccc21)C1CCCCC1 (stereo not drawn)	14.6	0.4	8.7*	7.4	0.3	5.7
CCCCC/C=C\C/C=C\C/C=C\C[C@H]1O[C@H]1CCCC(=O)O	-2.4	/	5.8*	/	0.3	8.2
COc1cccc(C(=O)NC(c2ccccc2)c2cc(Cl)c3cccnc3c2O)c1 (stereo not drawn)	16.3	0.3	-1.4	9.7	/	/
SMILES	MITF primary	FBW7 activator	GPR151 activ	TEAD-YAP block	GPR151 confirm	GPR119 ag
Cc1cnc(N2CCN(Cc3ccc4c(c3)OCO4)CC2)nc1NC1CCN(Cc2ccccc2)CC1	15.1	0.1	0.0	-3.6	/	/
CN(C)c1ccc(/C=C2/C(=O)Nc3ccc(Cl)cc32)cc1	-8.8	0.0	1.2	-16.5	/	/
O=[N+]([O-])c1c(Oc2ccc(Cl)cc2)ccc2nsnc12	12.4	0.2	5.3*	-5.0	-0.1	-6.7
COc1ccc(-n2c(CN3CCOCC3)nc3ccc([N+](=O)[O-])cc3c2=O)c(OC)c1	17.6	0.5	-1.6	6.7	/	/
Fc1cccc2sc(Nc3nc(-c4ccccn4)cs3)nc12	19.2	-0.5	7.6*	50.2*	0.1	0.4
CC(C)n1c(NC2CCC(O)CC2)nc2c(NCCOc3ccccc3)ncnc21 (stereo not drawn)	4.8	0.1	0.7	-32.0	/	/
CCCC(=O)Nc1cc(C(=O)O)ccc1S(=O)(=O)c1ccc(C)cc1	9.5	0.1	-1.3	0.2	/	/
N#Cc1ccc(NN2C(=O)c3cc(Cl)c(Cl)cc3C2=O)c([N+](=O)[O-])c1	6.8	-0.1	7.0*	16.5	-0.5	-3.8
COc1ccc(C(c2sc3nc(C)nn3c2O)N2CCOCC2)cc1 (stereo not drawn)	7.1	0.1	0.1	-2.2	/	/
COc1ccc(S(=O)(=O)Nc2ccccc2SC)cc1Br	15.8	1.0	5.7*	-2.6	-0.5	4.3
O=C(/C=C/NCC(c1ccc(F)cc1)N1CCOCC1)C(F)(F)F (stereo not drawn)	-12.6	0.9	-2.4	1.9	/	/
Cc1ccc(COc2c(Br)cc(/C=C(\C#N)c3nn(CCO)c(N)c3C#N)cc2Br)cc1	6.7	-0.1	6.9*	-3.8	0.0	4.6
O=C1C(=O)N(CCCN2CCOCC2)C(c2cccnc2)/C1=C(/O)c1ccc(Br)cc1 (stereo not drawn)	2.9	0.1	9.1*	11.8	-1.2	-13.1
COc1ccccc1CNC(=O)c1sc2nc(C)nc(N3CCCCC3)c2c1C	4.6	-0.1	5.2*	-7.7	0.4	1.3
Nc1ccc(-c2nc3cc([N+](=O)[O-])ccc3o2)cc1	2.7	-0.2	-1.7	-39.1	/	/
COc1ccc(Cn2c(-c3nonc3N)nc3ccccc32)cc1	0.4	0.1	1.3	-5.6	/	/
O=C(CCc1ccccc1)N/N=C/c1ccccc1O	-6.8	0.0	5.9*	-2.6	-0.6	-7.4
O=C(CN1CCCCCC1)N/N=C/c1ccc(F)c(Br)c1	32.2	-0.1	-0.2	-12.5	/	/
CCC(=O)Nc1nnc(SCC(=O)Nc2ccc(Cl)c(Cl)c2)s1	3.4	0.3	8.9*	3.5	0.0	6.2
Cc1cc(Br)ccc1OCC(=O)NCc1ccc(F)cc1	4.5	0.1	-0.4	1.1	/	/
Cn1c(SCc2cc(=O)oc3cc(O)c(O)cc23)nc2ccccc21	42.5	0.2	-3.0	-3.9	/	/
CCCCn1cnc2sc3c(c2c1=O)CCC3	-9.3	-0.2	0.3	-8.1	/	/
Cc1nc(S(=O)(=O)Cc2ccccc2)nc2ccc(F)cc12	-5.0	0.0	-1.9	-63.7	/	/
Cc1ccc(CNc2ncnc3c2c(-c2ccccc2)cn3-c2ccc(Cl)cc2)cc1	-10.6	0.1	8.4*	-0.8	-0.3	-1.9
